Reference: PubChem BioAssay (NCI)
The panel holds about 83,000 compounds, 20% with a hit somewhere; the sample as a whole holds those more often.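 Values shown are percent growth following 48 h exposure of cells in 96-well plates to a single concentration of compound; below 10 was considered active.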 A number with no mark means an inactive call. Activity calls are given as the source filed them.

What was measured:
Assay in all cases: NCI-60 one-dose screen, 48 h (100 = growth as untreated, 0 = no growth, -100 = all killed)
Details in all cases: 10 µM unless noted
[1] = system: NCI-H23 lung
[2] = system: NCI-H226 lung
[3] = system: NCI-H322M lung
[4] = system: HOP-62 NSCLC
[5] = system: NCI-H460 lung
[6] = system: HOP-92 NSCLC
[7] = system: NCI-H522 lung
[8] = system: A549/ATCC NSCLC
[9] = system: 786-0 renal
[10] = system: COLO 205 colon
[11] = system: DU-145 prostate
[12] = system: K-562 leukemia
[13] = system: MALME-3M melanoma
[14] = system: MDA-MB-231 breast
[15] = system: RXF 393 renal
[16] = system: SF-268 CNS
[17] = system: SF-295 CNS
[18] = system: SF-539 CNS
[19] = system: UACC-257 melanoma
[20] = system: M14 melanoma

CCCCSc1nc(NCCc2c[nH]c3ccccc23)c(C#N)c(-c2ccc(OC)cc2)n1
growth [1]: 48.3% | growth [2]: 60.9% | growth [3]: 87.4% | growth [4]: 57% | growth [5]: 33.4% | growth [6]: 47.3% | growth [7]: 57.7% | growth [8]: 61.3% | growth [9]: 54.8% | growth [10]: 74.6% | growth [11]: 68.4% | growth [12]: 22.4% | growth [13]: 93.4% | growth [14]: 36.9% | growth [15]: -2.63% (active) | growth [16]: 56% | growth [17]: 43.4% | growth [18]: 54.4% | growth [19]: 94.8% | growth [20]: 70.1%

S=C(NCCc1ccccc1)Nc1ccc(OCc2nc3ccccc3[nH]2)cc1
growth [1]: 104% | growth [2]: 108% | growth [3]: 100% | growth [4]: 103% | growth [5]: 108% | growth [6]: 100% | growth [7]: 101% | growth [8]: 101% | growth [9]: 105% | growth [10]: 109% | growth [11]: 110% | growth [12]: 101% | growth [13]: 102% | growth [14]: 109% | growth [15]: 122% | growth [16]: 100% | growth [17]: 104% | growth [18]: 102% | growth [19]: 99.1% | growth [20]: 95.9%

COc1cc(C2CC(c3cc(OC)c(OC)c(OC)c3)=NN2C(C)=O)ccc1OCc1ccccc1 (stereo not drawn)
growth [1]: 47.2% | growth [2]: 28% | growth [3]: 59.8% | growth [4]: 70.2% | growth [5]: 24.3% | growth [6]: -4.8% (active) | growth [7]: 26.8% | growth [8]: 31.8% | growth [9]: 34% | growth [10]: 10.9% | growth [11]: 40.4% | growth [12]: 18.6% | growth [13]: 43.1% | growth [14]: 64% | growth [15]: 31.4% | growth [16]: 47.8% | growth [17]: 24.6% | growth [18]: 51.7% | growth [19]: 48.8% | growth [20]: 36.9%

COc1ccc(-c2ccnc(SCc3cc4cc(Cl)ccc4[nH]c3=O)n2)cc1
growth [1]: 57.8% | growth [2]: -32.1% (active) | growth [3]: 87.8% | growth [4]: -17.3% (active) | growth [5]: 19.6% | growth [6]: -32% (active) | growth [7]: 34.2% | growth [8]: 60.7% | growth [9]: -25.5% (active) | growth [10]: 105% | growth [11]: 35.6% | growth [12]: 79.1% | growth [13]: 27.9% | growth [14]: 26.9% | growth [15]: -10.7% (active) | growth [16]: 0.935% (active) | growth [17]: 26.5% | growth [18]: 46.2% | growth [19]: 72.1% | growth [20]: 73.8%

C=C1CCC2C3(C)COC(c4ccc(F)cc4)OC3CCC2(C)C1C/C=C1/C(=O)OCC1O (stereo not drawn)
growth [1]: -40.3% (active) | growth [2]: -8.14% (active) | growth [3]: 27% | growth [4]: -3.79% (active) | growth [5]: -39% (active) | growth [6]: -43.7% (active) | growth [7]: -80.7% (active) | growth [8]: 9.65% (active) | growth [9]: -89.2% (active) | growth [10]: -50.6% (active) | growth [11]: -41.4% (active) | growth [12]: 11.9% | growth [13]: -71.9% (active) | growth [14]: -45.2% (active) | growth [15]: -69.7% (active) | growth [16]: 39.7% | growth [17]: -8.06% (active) | growth [18]: -85.5% (active) | growth [19]: -62.6% (active) | growth [20]: -68.1% (active)

COc1ccc(C(=O)/C=C/c2ccc(Oc3nc(Nc4ccc(F)cc4)nc(N(C)C)n3)c(OC)c2)cc1
growth [1]: 42% | growth [2]: 69.7% | growth [3]: 80.4% | growth [4]: 100% | growth [5]: 26.2% | growth [6]: 57.4% | growth [7]: 49.7% | growth [8]: 64.7% | growth [9]: 57.3% | growth [10]: 93.1% | growth [11]: 51.7% | growth [12]: 26.4% | growth [13]: 79% | growth [14]: 53.9% | growth [15]: 50.6% | growth [16]: 51.8% | growth [17]: 51.5% | growth [18]: 26.8% | growth [19]: 42.5% | growth [20]: 65.1%

COc1ccc(NC(=O)Cn2c(O)c(N=Nc3ccc(S(N)(=O)=O)cc3)c3ccccc32)cc1
growth [1]: 10.5% | growth [2]: 39.8% | growth [3]: 34.4% | growth [4]: 8.57% (active) | growth [5]: 21.3% | growth [6]: 79.6% | growth [7]: 66.6% | growth [8]: 24.6% | growth [9]: -25.3% (active) | growth [10]: 58.5% | growth [11]: 82.4% | growth [12]: 40.8% | growth [13]: 29.8% | growth [14]: -22.1% (active) | growth [15]: 82.7% | growth [16]: 69.1% | growth [17]: 22.1% | growth [18]: 23.4% | growth [19]: 67% | growth [20]: 27.4%

N/N=C(\N)c1c(N)nc(=S)[nH]c1-c1ccc(Cl)cc1Cl
growth [1]: 103% | growth [2]: 106% | growth [3]: 106% | growth [4]: 92.5% | growth [5]: 116% | growth [6]: 76.2% | growth [7]: 95.3% | growth [8]: 104% | growth [9]: 101% | growth [10]: 120% | growth [11]: 120% | growth [12]: 105% | growth [13]: 92.3% | growth [14]: 94.9% | growth [15]: 115% | growth [16]: 108% | growth [17]: 94.5% | growth [18]: 94.6% | growth [19]: 108% | growth [20]: 107%

CC(=O)Nc1ccc(-c2cn(-c3cccc(C(=O)Nc4ccc(N5CCN(C)CC5)cc4)c3)nn2)cn1
growth [1]: 67.4% | growth [2]: 69.1% | growth [3]: 96.2% | growth [4]: 60% | growth [5]: 90.4% | growth [6]: 44.8% | growth [7]: 91.8% | growth [8]: 76.1% | growth [9]: 12.5% | growth [10]: 72% | growth [11]: 83.4% | growth [12]: 31.5% | growth [13]: 72% | growth [15]: 97% | growth [16]: 88.7% | growth [17]: 58.6% | growth [18]: 68.6% | growth [19]: 100% | growth [20]: 87%

CSc1ccccc1NC(=O)c1ccc2nn(/C(C#N)=C/c3ccccn3)nc2c1
growth [1]: -83.9% (active) | growth [2]: -96.8% (active) | growth [3]: 25.3% | growth [4]: 0.554% (active) | growth [5]: -36.9% (active) | growth [6]: -23.8% (active) | growth [7]: -92.7% (active) | growth [8]: 0.0722% (active) | growth [9]: -96.5% (active) | growth [10]: -84% (active) | growth [11]: -99.5% (active) | growth [12]: -10.1% (active) | growth [13]: -89% (active) | growth [15]: -95.8% (active) | growth [16]: 14.6% | growth [17]: -21.9% (active) | growth [18]: -93.1% (active) | growth [19]: -91% (active) | growth [20]: -88.1% (active)

Cc1ccc2c(N)c(C(=O)Nc3ccc(-c4ccccc4)cc3)sc2n1
growth [1]: 42.2% | growth [2]: 45.1% | growth [3]: 73.8% | growth [4]: 63.5% | growth [5]: 73% | growth [6]: 27.1% | growth [7]: 53.9% | growth [8]: 81.5% | growth [9]: 69.3% | growth [10]: 90.9% | growth [11]: 88.4% | growth [12]: 36.9% | growth [13]: 65.5% | growth [15]: 30.5% | growth [16]: 101% | growth [17]: 45.6% | growth [18]: 67.7% | growth [19]: 61% | growth [20]: 73.2%

N#Cc1ccc(C(=O)Nn2c(N)cc3ccccc3c2=O)cc1
growth [1]: 93.8% | growth [2]: 84.4% | growth [3]: 94.7% | growth [4]: 99.3% | growth [5]: 80.3% | growth [6]: 88.2% | growth [7]: 95% | growth [8]: 94.4% | growth [9]: 98.3% | growth [10]: 112% | growth [11]: 115% | growth [12]: 89.6% | growth [13]: 77.9% | growth [15]: 104% | growth [16]: 106% | growth [17]: 99% | growth [18]: 90% | growth [19]: 99.5% | growth [20]: 94.5%

N#Cc1c(-c2ccc(Cl)cc2)nc2n[nH]c(-c3ccc(Cl)cc3)c2c1-c1ccc(C(F)(F)F)cc1
growth [1]: -13.5% (active) | growth [2]: -30.7% (active) | growth [3]: 10.2% | growth [4]: -24.2% (active) | growth [5]: -49.1% (active) | growth [6]: -25.9% (active) | growth [7]: -14.8% (active) | growth [8]: 6.82% (active) | growth [9]: -3.14% (active) | growth [10]: -88.5% (active) | growth [11]: 19.8% | growth [12]: -21.3% (active) | growth [13]: -25.8% (active) | growth [15]: -14.7% (active) | growth [16]: 6.49% (active) | growth [17]: -54% (active) | growth [18]: -79.3% (active) | growth [19]: 7.34% (active) | growth [20]: -53.3% (active)

Cc1cc(C)cc(C(=O)Nc2cccc(-c3cn(-c4ccc(S(N)(=O)=O)cc4)nn3)c2)c1
growth [1]: 0.645% (active) | growth [2]: 15.9% | growth [3]: 68.5% | growth [4]: -18.3% (active) | growth [5]: 41.4% | growth [6]: -56.2% (active) | growth [7]: 61.7% | growth [8]: 62.2% | growth [9]: -66.3% (active) | growth [10]: 141% | growth [11]: 72.1% | growth [12]: 19.1% | growth [13]: 20.4% | growth [15]: -26.1% (active) | growth [16]: 16.6% | growth [17]: -36.6% (active) | growth [18]: -84.3% (active) | growth [19]: 76.2% | growth [20]: 73.4%

Clc1cccc(Cl)c1/C=C/c1cc(/C=C/c2ccc(Br)cc2)c2ccccc2n1
growth [1]: 98.2% | growth [2]: 93% | growth [3]: 89.7% | growth [4]: 94% | growth [5]: 99.5% | growth [6]: 86.2% | growth [7]: 97.9% | growth [8]: 98.2% | growth [9]: 92.2% | growth [10]: 117% | growth [11]: 110% | growth [12]: 99.5% | growth [13]: 91.8% | growth [15]: 83.4% | growth [16]: 110% | growth [17]: 99.2% | growth [18]: 95.7% | growth [19]: 105% | growth [20]: 101%
